This is a sample that favours compounds with a hit; in the whole collection about 4.7% have one here.
SKKanGAS inh = SKKanGAS growth inhibition | S. pyogenes SKKanGAS, kanamycin growth, BacTiter-Glo, 6 h | inhibition, % at 7.5 µM | 300,000 compounds, 1.3% hits | AID 1662;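 active = mean replicate score, as percent of positive control median, at least 50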;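 note: strain carries kanamycin resistance gene driven by streptokinase promoter and grows in 40 µg/ml kanamycin; loss of luminescence reflects streptokinase promoter inhibition or plain growth inhibition; 0% = median of DMSO wells and 100% = positive control at its reference dose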
tim23-1 inh = inhibits growth of tim23-1 mutant yeast; S. cerevisiae tim23-1 growth, BacTiter-Glo luminescence, 24 h; AID 463212; 330,000 compounds, 1.3% hits; inhibition, % at 20 µM;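 active = growth inhibition of the mutant yeast at or above 50%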;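 note: temperature-sensitive mutant grown at 25 °C; plate controls were DMSO-treated mutant yeast for no effect and medium wells lacking yeast for full effect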
TIM10 inh = inhibits growth of TIM10 yeast strain; S. cerevisiae TIM10 strain growth, BacTiter-Glo luminescence, 24 h; inhibition, % at 10 µM; 330,000 compounds, 1.4% hits; AID 463195;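 active = inhibition of 40% or more at the single tested concentration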;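 note: wild-type TIM10 isogenic control strain grown at permissive 25 °C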
tim10-1 inh = tim10-1 yeast growth inhibition; S. cerevisiae tim10-1 ts strain growth, BacTiter-Glo, 24 h; inhibition, % at 20 µM; 330,000 compounds, 2.2% hits; AID 463190;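 active = inhibition of at least 40%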;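 note: mutant grown at 25 °C; 0% = DMSO wells with yeast and 100% = wells holding no yeast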
PfHsp90 yeast 2 = reduces growth (ATP signal) of yeast expressing P. falciparum Hsp90 | AID 504621 | inhibition, % at 9.4 µM | 310,000 compounds, 0.32% hits | S. cerevisiae expressing PfHsp90, BacTiter-Glo ATP, 48 h; yeast lacking PDR1 and PDR3 efflux regulators;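 active = every replicate shows inhibition above about 80%, whatever the replicate mean, limit read from the data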;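 note: 0% = DMSO neutral controls and 100% = 20 µM radicicol positive controls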
EBI2 antag = EBI2 (human) antagonism; EBI2 beta-arrestin recruitment, luminescence, 7a,25-OHC stimulated; inhibition, % at 5 µM; 360,000 compounds, 0.81% hits; AID 651636; in the data active = inhibition above about 38%;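 note: enzyme fragment complementation signal reports receptor beta-arrestin coupling in cells; 0% = agonist plus DMSO wells and 100% = wells without agonist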
Target sequence (P32249 whole entry, looked up, the tested form may be a part): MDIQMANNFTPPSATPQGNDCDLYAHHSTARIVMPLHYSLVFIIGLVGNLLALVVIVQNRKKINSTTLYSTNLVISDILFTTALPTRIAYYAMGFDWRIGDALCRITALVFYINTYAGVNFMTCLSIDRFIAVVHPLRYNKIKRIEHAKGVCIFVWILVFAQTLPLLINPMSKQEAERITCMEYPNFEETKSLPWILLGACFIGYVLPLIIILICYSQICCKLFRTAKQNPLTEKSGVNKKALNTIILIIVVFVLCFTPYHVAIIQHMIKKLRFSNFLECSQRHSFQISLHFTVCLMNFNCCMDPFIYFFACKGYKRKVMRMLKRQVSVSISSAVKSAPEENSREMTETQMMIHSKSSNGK
TIM10 conf = TIM10 yeast growth inhibition, confirmed. shares compounds with TIM10 inh. S. cerevisiae tim10 strain growth, BacTiter-Glo luminescence, 24 h. inhibition, % at 10 µM. 4,600 compounds, 63% hits;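 active = inhibition of yeast growth at or above a set limit in either of two replicates at 10 µM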;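 note: this counterscreen used the strain with wild-type TIM10; 0% = yeast with DMSO and 100% = medium wells lacking yeast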
tim23-1 conf = confirmation of tim23-1 mutant yeast growth inhibitors. 4,400 compounds, 83% hits. S. cerevisiae tim23-1 growth, BacTiter-Glo luminescence, 24 h. shares compounds with tim23-1 inh. inhibition, % at 20 µM;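 active = inhibition above about 39% in either of two replicate wells at 20 µM, limit read from the data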;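 note: temperature-sensitive tim23-1 mutant grown at 25 °C; 0% = DMSO wells with yeast and 100% = medium wells without yeast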
* hit, by the source's call; x = no result shown.

SMILES	SKKanGAS inh	tim23-1 inh	TIM10 inh	tim10-1 inh	PfHsp90 yeast 2	EBI2 antag	TIM10 conf	tim23-1 conf
CCN(CC)C(=O)c1csc(Nc2ccc(C)cc2)n1	x	30	12	27	x	33	x	x
O=[N+]([O-])c1ccc(O)c(/C=N/NC(=S)Nc2ccc(Cl)cc2Cl)c1	117*	81*	46*	-3	12	21	43*	77*
COc1cc(C(=O)NCC2CCCCC2)ccc1OCc1c(C)noc1C	x	-6	4	-8	-7	7	x	x
Nc1nnc(SCC(=O)OCc2ccc(F)cc2)s1	2	15	-10	18	3	-12	x	x
O=[N+]([O-])c1cc2oc3c(c2c(C=NCc2ccccc2)c1O)CCCC3	7	77*	54*	34	-16	8	0	2
Cc1cc(Br)c(OCc2ccc(C(=O)N/N=C3\CC4CC=CC34)cc2)c(Br)c1 (configuration not stated)	68*	45	42*	17	11	3	44*	x
Cc1ccc(/C=C/C(=O)c2ccc([N+](=O)[O-])o2)cc1	67*	57*	68*	27	x	x	78*	-25
CCOC(=O)c1c(C)[nH]c(C(=O)COC(=O)COc2ccccc2C=O)c1C	3	54*	53*	23	-20	-5	51*	62*
O=C(Oc1coc(CSc2ncccn2)cc1=O)c1ccccc1[N+](=O)[O-]	1	62*	59*	39	-3	-5	52*	49*
COC(=O)CCC(=O)Nc1ccc(Br)cc1	-1	10	6	-6	5	8	x	x
Cc1ccc(CNS(=O)(=O)c2ccc3c(c2)OCCO3)cc1	-5	56*	41*	38	25	-4	42*	46*
Oc1ccc(Cl)cc1/C=C/c1ccc2cccc(O)c2n1	-39	58*	64*	35	105*	5	63*	16
CC(C)(C)c1ccc(C(=O)N/N=C/c2cccc(Cl)c2)cc1	1	66*	63*	37	3	37	52*	77*
O=C(COc1ccc(-c2nnc(N3CCCCC3)c3ccccc23)cc1)N1CCCCC1	7	41	42*	37	-3	-12	31	x
O=Cc1cn(-c2ccccc2)nc1-c1ccccc1	-6	68*	58*	40	-5	-14	64*	69*
O=C1NC(=Nc2ccccc2)S/C1=C/c1cccs1	5	62*	49*	26	-21	-8	32*	72*

Bioassay records (PubChem)
